Assay results taken from the supplement of paper PMC3334620.
In all, about 33,000 sequences were measured (“E-score (-0.5 to 0.5)”: median about -0.012, highest 2% from about 0.27 on). What follows is part of a selection rich in the highest values, with near analogues and random picks from the rest.

The sequences below were run against T1, Vhr1 (UniProt P40522) (assay: PBM E-score (8-mer binding enrichment) (E-score (-0.5 to 0.5)); higher = stronger / more preferred TF binding). Details: protein concentration: 200 nM; construct: GST-full length.
T1 sequence: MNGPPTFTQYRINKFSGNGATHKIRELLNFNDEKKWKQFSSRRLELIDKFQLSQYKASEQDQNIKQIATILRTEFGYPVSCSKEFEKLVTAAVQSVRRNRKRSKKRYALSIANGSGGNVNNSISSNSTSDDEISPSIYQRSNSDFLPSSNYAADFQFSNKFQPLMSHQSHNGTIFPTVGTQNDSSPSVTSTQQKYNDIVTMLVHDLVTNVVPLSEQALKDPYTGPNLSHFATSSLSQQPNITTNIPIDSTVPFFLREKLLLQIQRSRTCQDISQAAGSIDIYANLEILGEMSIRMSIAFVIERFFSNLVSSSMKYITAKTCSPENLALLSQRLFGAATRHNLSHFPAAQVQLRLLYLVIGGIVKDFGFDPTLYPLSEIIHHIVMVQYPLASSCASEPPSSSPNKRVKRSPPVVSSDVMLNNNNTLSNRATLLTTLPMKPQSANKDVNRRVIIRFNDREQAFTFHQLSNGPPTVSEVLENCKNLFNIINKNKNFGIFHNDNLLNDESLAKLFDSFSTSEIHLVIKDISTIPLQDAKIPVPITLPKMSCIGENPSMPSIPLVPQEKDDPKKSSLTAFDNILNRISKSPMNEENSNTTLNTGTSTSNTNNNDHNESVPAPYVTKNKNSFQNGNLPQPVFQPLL
Protocol: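 Universal 'all 10-mer' protein binding microarrays (Agilent AMADID 015681) probed with GST-tagged S. cerevisiae TFs (full-length or DBD) made by in vitro transcription/translation (PURExpress), about 100-200 nM. Bound TF was detected with fluorescent anti-GST. Each ungapped 8-mer (which stands for itself and its reverse complement) is scored by the PBM enrichment score (E-score), a modified Wilcoxon-Mann-Whitney statistic from -0.5 to +0.5, computed with the Universal PBM Analysis Suite. Scale: above 0.35 generally sequence-specific binding.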

Sequence	PBM E-score
ATTCACCG	0.159
GCATAACA	-0.116
GCGAGCAA	-0.12
GTCCATCA	-0.104
CTCTCAAC	0.00283
AGTTCTAG	-0.127
ATAGGAAG	0.0182
TGCCACAA	0.0692
AATCATCT	0.185
GTTGATTA	0.239
AAGCACTA	-0.0763
ATGTCTCA	0.297
AGCTAGGA	0.117
CCATCTGC	0.0983
AGTCATGG	0.458
AGACTCCA	0.133
AACACACT	0.205
AACCACCT	0.0827
ACCCACCC	0.397
TAGTCGGA	0.203
ACACTTCG	0.0579
GGGATCAA	-0.109
GCCCTCCA	-0.133
AGTCATAA	0.344
GTCATCGA	0.205

Sequence	PBM E-score
CCCCCTCC	-0.0898
CAAGTCAA	-0.0643
CGGTCATC	0.124
CTTAGTCA	0.376
CGTCACGC	-0.208
AGTCACAG	0.425
AGAGTCCC	-0.205
AGCCGCGG	0.178
AGAACTGA	-0.183
ATCAATGC	0.0623
ATCCATCA	0.289
AACCAATG	0.209
ACTCACAC	0.39
CTACTCAA	0.113
TAGTTAAA	0.0419
AATCACGG	0.259
ATTAGTCA	0.381
GATCAGTA	0.121
CGATGGGC	0.297
CACCAGCC	0.143
GATCATGA	0.197
AACTGAGG	-0.0666
ACTGATCC	0.0497
GCTCATAC	-0.135
AAAAGCCA	-0.0583

Sequence	PBM E-score
ACCCACTG	0.22
GCACCGAC	0.0173
AGGGTCAG	-0.161
CCCGTGAA	-0.0611
ACCAGTCA	0.298
GACGTTAC	-0.062
CTCCTCTA	-0.189
CATAATCC	0.105
GAGGCGGC	0.0803
CTGTCATA	0.0334
GGTCATGA	0.239
CACAGACG	0.104
CCGGCCGC	-0.048
GCTCACAC	0.148
CAGTACCC	0.103
CTAGAAAC	-0.252
CCGCGAAG	0.039
CAACTCAC	0.263
CACACCTG	0.207
AGACTCAG	0.242
AGTCGCGG	0.351
CTAAACAG	-0.00454
ATCACAGC	0.182
GATATGCA	-0.0288
GGTGACTA	0.44

Sequence	PBM E-score
GTTCAAAC	-0.0829
TAGTCTGA	0.218
GATACATA	0.332
ATGACGCG	0.162
GAGATTTA	-0.176
CAAGTCAG	0.208
ACGCCCCA	0.112
ATTTTGCC	-0.15
ACAGTATA	0.11
TATGGAGA	-0.137
AAGATCAG	0.0101
CAAAACAA	-0.13
ATCAGCTA	0.0387
CAGTTGCG	0.107
AACACAGC	0.229
ATTCACGC	0.117
TACTATGA	0.317
TGGTTCAA	0.289
TCGCAGCA	0.0961
TATACTGA	0.309
ATGATATA	0.0327
GCACTGCC	-0.039
GACGAGTC	0.276
ATAATATA	0.3
AACTCCTC	-0.268

Sequence	PBM E-score
ATCACTCA	0.234
ATGCATGA	0.165
ATGATTGA	0.344
AAGCCACT	-0.0197
CAGGGGCC	-0.184
CATGAGCC	0.159
AATCACAA	0.187
ACGCACAT	0.0403
AGAGTCAA	0.112
AAATCATT	-0.011
ACGTTGGA	0.0766
GACGAGTA	0.077
GAGTCTGC	-0.0315
GGTTAGAC	-0.00016
GAGGTTGA	-0.131
CTAATGAG	0.0521
ACCTGACC	0.11
GGAATGCA	0.0844
AGGAGTTG	-0.00747
GATACACC	0.197
ACTCAGCC	0.151
AGTCGAGA	0.0118
AACCTCAG	-0.103
CAAGACTC	0.295
CACTATGA	0.173

Sequence	PBM E-score
ATTCATGC	0.21
GGTGAGTA	0.282
ACGAGTCA	0.43
GGCGGGGA	0.409
CACTACCA	0.208
CAATTTTC	-0.0832
GTTAGTCA	0.43
CTGATTCC	0.261
GCAGCAAC	0.126
GAGTCCGA	0.308
CTAGCCTA	-0.153
CGTTAGTC	0.132
CTTCATTC	-0.0777
ATCTGTTA	-0.0428
AGAGGTAT	0.144
ATCTAAAA	0.0219
GACACCTC	0.0308
ACACGGAG	-0.0139
ACTCTTAC	0.163
GACTCCAA	0.237
AACTCGGA	0.0616
ATGGTCGA	-0.0168
CATGCATA	0.0152
CCAAAAGA	-0.201
CGTGAGTA	0.21

Sequence	PBM E-score
AGTGCACA	0.0902
GTCCAGCA	-0.0682
CCATTCAA	0.0103
GGGATTTA	-0.29
AGGATGAC	0.112
ATGACCCA	0.362
CTCACCGA	0.183
ACCCTCCT	-0.116
CATCATAC	0.216
GGTAGTCA	0.427
GATTCACA	0.326
CTAATCAC	0.27
CTTGTAAA	-0.0609
GAGTATGA	0.228
ACTGCAGA	-0.0788
CCGCCCCG	0.365
ACTATGAT	0.351
AGTCACTG	0.384
CTCGAGTC	0.235
GTTAATCA	0.296
CGTCACAA	-0.0394
ACGTGATG	0.00697
